Assay results reported in the supplement of paper PMC11732987, “Enantioselective OTUD7B fragment discovery through chemoproteomics screening and high-throughput optimisation” (Communications Chemistry, 2025).

Columns and labels:
Assay in all cases: log2 ratio of Biotin-Ahx-Ub-VS probe labelling (fragment/DMSO); higher = less target engagement (more negative = stronger competition), active = hit call of the paper (q ≤ 0.05, log2 ratio ≤ -1)
Conditions in all cases: compound concentration: 200 uM; treatment time: 3 h
OTUD6B = biological target: T1, OTUD6B (UniProt Q8N6M0)
T1 sequence (whole entry): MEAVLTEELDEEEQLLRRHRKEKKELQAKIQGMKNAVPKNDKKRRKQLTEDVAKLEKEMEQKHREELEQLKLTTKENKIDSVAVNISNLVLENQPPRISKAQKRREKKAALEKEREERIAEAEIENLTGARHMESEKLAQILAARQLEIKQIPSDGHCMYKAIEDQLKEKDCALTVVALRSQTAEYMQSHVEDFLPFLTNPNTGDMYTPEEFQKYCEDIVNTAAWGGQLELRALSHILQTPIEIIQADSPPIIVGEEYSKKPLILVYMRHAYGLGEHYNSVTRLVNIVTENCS
In short: (§1)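 HEK293T lysate (495 µg per sample, in Tris/CHAPS/IGEPAL buffer with protease inhibitors) was exposed in triplicate for 3 h to fragment at 200 µM or to vehicle, then to Biotin-Ahx-Ub-VS at 0.5 µM final for 1 h. Labelled DUBs were enriched on NeutrAvidin, digested with LysC and trypsin, and analysed by diaPASEF LC-MS/MS. Spectronaut label-free quantities were normalised to the global median, and values are average log2 ratios of fragment over vehicle from an unpaired t-test. Only proteins with ≥2 unique peptides were used.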

OTUD7B = biological target: T2, OTUD7B (UniProt Q6GQQ9)
T2 sequence (whole entry): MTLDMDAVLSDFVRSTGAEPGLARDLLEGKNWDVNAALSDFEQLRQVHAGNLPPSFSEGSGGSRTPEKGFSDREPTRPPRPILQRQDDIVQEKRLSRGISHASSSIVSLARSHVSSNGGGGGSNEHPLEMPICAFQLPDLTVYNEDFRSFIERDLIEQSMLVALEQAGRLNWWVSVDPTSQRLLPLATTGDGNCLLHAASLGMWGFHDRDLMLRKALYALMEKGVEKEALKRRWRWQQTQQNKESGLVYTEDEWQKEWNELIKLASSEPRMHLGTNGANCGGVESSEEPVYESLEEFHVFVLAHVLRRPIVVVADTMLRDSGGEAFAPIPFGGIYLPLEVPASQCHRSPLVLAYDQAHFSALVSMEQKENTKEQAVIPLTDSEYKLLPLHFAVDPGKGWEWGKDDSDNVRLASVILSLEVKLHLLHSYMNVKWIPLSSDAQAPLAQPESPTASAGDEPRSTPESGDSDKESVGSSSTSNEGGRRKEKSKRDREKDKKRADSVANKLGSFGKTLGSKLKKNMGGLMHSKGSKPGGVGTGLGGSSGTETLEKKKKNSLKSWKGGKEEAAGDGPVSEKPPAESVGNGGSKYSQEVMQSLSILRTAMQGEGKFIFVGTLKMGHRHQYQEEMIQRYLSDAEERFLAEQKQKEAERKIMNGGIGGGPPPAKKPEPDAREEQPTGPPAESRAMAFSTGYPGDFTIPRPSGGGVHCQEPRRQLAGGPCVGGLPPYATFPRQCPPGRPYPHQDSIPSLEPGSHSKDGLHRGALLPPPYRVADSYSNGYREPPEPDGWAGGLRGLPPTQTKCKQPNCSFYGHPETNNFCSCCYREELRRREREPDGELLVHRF
In short: as §1

PRPF8 = PRPF8 (UniProt Q6P2Q9)
In short: as §1

PSMD7 = biological target: T3, PSMD7 (UniProt P51665)
T3 sequence (whole entry): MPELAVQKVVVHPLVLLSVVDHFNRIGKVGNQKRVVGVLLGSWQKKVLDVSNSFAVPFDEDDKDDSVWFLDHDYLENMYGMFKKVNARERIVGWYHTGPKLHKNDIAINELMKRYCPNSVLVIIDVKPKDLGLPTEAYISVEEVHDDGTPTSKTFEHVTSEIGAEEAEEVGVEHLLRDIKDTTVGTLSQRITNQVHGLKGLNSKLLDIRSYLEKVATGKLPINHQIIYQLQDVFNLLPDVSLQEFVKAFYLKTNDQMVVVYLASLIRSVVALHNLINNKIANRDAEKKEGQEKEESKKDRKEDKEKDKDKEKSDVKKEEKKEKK
In short: as §1

UCHL1 = UCHL1 (UniProt P09936)
In short: as §1

UCHL3 = biological target: T4, UCHL3 (UniProt P15374)
T4 sequence (whole entry): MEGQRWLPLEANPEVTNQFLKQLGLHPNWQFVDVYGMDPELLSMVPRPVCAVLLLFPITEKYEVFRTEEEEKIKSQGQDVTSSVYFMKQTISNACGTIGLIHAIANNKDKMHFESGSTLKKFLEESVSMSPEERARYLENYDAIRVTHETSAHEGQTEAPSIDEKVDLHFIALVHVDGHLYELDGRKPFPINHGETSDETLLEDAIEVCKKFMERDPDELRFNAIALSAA
In short: as §1

UCHL5 = biological target: T5, UCHL5 (UniProt Q9Y5K5)
T5 sequence (whole entry): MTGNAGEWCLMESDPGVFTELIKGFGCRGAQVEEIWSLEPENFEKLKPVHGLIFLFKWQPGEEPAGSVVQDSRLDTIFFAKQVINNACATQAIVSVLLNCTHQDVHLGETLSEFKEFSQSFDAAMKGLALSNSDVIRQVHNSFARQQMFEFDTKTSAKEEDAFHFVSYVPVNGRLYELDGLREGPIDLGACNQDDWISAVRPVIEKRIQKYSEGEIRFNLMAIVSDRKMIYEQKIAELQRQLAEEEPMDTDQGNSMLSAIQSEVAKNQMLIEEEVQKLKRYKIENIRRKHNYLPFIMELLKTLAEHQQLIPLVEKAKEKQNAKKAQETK
In short: as §1

USP10 = USP10 (UniProt Q14694)
In short: as §1

USP15 = biological target: T6, USP15 (UniProt Q9Y4E8)
T6 sequence (whole entry): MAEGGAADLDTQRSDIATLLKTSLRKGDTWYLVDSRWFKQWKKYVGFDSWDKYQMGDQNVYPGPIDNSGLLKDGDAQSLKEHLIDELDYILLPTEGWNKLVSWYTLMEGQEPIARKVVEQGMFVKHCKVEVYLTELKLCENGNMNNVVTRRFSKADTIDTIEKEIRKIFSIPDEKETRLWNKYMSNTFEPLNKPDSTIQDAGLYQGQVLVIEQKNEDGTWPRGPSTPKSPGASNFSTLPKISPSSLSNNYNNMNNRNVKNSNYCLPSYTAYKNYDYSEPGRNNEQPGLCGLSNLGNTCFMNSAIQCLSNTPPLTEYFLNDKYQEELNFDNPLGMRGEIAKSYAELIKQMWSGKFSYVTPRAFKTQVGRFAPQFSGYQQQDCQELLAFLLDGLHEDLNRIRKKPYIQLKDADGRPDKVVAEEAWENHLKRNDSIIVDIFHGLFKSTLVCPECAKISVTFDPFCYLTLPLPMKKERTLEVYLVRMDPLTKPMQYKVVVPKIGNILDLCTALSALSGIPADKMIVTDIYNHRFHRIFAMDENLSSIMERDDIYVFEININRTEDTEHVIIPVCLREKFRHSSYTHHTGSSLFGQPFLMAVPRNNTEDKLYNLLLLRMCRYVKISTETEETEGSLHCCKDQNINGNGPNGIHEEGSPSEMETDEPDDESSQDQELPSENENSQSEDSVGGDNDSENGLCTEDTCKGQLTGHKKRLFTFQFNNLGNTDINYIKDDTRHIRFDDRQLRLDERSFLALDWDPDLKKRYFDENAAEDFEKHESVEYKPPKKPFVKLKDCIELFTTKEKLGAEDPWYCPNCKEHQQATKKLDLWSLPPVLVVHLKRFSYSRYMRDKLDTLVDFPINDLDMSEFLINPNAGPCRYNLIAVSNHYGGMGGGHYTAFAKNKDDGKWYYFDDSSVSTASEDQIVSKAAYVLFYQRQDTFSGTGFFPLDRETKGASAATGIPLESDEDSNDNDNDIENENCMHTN
In short: as §1

USP16 = USP16 (UniProt Q9Y5T5)
In short: as §1

Measured: log2 ratio of Biotin-Ahx-Ub-VS probe labelling

Chain of USP16 (Q9Y5T5 whole entry, looked up): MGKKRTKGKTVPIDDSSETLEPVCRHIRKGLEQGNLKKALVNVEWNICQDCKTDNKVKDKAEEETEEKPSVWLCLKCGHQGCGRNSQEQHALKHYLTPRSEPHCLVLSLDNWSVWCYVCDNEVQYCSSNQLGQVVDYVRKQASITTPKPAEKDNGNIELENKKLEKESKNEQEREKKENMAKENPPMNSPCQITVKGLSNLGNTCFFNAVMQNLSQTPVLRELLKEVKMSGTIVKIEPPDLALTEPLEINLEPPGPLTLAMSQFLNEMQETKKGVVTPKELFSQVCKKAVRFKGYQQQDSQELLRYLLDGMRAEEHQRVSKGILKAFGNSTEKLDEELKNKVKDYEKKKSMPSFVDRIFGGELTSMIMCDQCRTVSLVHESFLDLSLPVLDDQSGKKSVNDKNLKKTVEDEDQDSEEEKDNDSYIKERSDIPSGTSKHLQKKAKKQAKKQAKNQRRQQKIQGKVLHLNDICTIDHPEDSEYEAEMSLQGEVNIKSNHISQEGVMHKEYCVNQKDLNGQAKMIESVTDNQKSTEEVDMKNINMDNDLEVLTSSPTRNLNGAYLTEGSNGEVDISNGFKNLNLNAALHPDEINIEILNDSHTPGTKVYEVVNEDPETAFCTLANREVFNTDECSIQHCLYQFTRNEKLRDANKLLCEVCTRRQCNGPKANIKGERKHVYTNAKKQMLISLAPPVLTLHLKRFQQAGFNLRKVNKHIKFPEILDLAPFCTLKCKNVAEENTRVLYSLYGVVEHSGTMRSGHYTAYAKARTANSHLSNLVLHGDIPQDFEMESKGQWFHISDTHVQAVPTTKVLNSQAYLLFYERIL
Chain of USP10 (Q14694 whole entry): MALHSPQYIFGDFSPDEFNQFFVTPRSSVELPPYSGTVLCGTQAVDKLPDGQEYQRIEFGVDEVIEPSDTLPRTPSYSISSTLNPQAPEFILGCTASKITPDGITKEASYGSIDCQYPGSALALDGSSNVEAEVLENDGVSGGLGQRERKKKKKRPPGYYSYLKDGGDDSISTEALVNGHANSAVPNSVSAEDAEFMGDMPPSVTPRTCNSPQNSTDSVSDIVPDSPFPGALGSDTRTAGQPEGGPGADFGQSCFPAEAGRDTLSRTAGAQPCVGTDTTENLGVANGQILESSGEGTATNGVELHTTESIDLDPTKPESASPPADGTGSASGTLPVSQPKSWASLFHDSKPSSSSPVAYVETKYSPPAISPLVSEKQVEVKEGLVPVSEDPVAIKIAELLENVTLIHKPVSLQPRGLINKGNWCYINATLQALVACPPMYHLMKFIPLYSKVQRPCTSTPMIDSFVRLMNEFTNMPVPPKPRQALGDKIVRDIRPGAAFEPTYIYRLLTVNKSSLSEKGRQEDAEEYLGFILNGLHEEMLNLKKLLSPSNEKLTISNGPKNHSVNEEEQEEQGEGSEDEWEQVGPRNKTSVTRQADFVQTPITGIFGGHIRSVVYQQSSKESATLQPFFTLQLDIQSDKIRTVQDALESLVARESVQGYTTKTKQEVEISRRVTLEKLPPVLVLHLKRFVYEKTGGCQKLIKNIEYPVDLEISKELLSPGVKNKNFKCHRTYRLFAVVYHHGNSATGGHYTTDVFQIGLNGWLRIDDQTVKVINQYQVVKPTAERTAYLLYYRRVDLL
Chain of UCHL1 (P09936 whole entry, looked up): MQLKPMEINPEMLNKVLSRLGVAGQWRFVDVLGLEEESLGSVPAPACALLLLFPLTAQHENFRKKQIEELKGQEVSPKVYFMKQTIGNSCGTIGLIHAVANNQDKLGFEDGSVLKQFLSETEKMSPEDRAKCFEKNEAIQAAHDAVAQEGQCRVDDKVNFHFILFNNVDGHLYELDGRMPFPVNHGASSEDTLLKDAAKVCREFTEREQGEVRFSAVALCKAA

CC(=O)C1CCCCN1C(=O)CCl (stereo not given)
inactive: OTUD6B 0.00453 | OTUD7B -0.279 | PRPF8 0.0549 | PSMD7 0.203 | UCHL3 0.181 | UCHL5 -0.0871 | USP10 -0.0595 | USP15 -0.162 | USP16 -0.109
active: UCHL1 -1.44
